Compound activity as filed in PubChem BioAssay.
Sampled rows, rich in hits. Any-hit rate of the full collection: about 6.9%.
VDR inh: vitamin D3 receptor (human) inhibition; VDR-SRC2-3 peptide fluorescence polarization, 2 h; P11473; Potency, µM, most hits filed as inhibitors; 0.93% of 400,000 active
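Inhibition of the VDR/SRC2-3 peptide interaction is quantified by fluorescence polarization. Compounds (23 nl, pintool) incubate with the reagents for 2 hours at ambient room temperature.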
BAZ2B block: blocks human BAZ2B; Q9UIF8; AlphaScreen BAZ2B-H3K14Ac peptide displacement; Potency, µM (doses to about 114 µM), actives largely listed as inhibitors; 4.4% of 360,000 active; AID 504333; further: nearly all actives have a fitted effect of over 60% in size
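AlphaScreen luminescence quantifies BAZ2B engagement of H3K14Ac peptide; the protein and biotinylated peptide are both at 50 nM final, buffer PBS pH 7.4 with 0.01% Tween-20, all steps at room temperature.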
HP1b binding inh: inhibitors of HP1-beta chromodomain binding to methylated histone tails. P83916. AlphaScreen HP1-beta / biotin-H3K9me3 peptide binding. Potency, µM (highest dose often 114 µM), usual class: inhibitors. 0.56% of 390,000 active; further: nearly all actives have a fitted effect of over 70% in size
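HP1-beta protein (50 nM final) preincubated 30 min at room temperature with biotinylated H3(1-18)K9me3 peptide (50 nM) in PBS pH 7.4, 0.01% Tween-20, then compound added for 30 min. AlphaScreen streptavidin donor/nickel chelate acceptor beads (10 ug/mL final), 30 min dark, luminescence read.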
L3MBTL1 inh-1: blocks human L3MBTL1 | Q9Y468 | AlphaScreen L3MBTL1–H3K9me1 peptide binding | 0.66% of 230,000 active | Potency, µM (top dose mostly 57.1 µM), most hits filed as inhibitors; further: nearly all actives have a fitted effect of over 60% in size
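AlphaScreen proximity signal between nickel-chelate acceptor and streptavidin donor beads (final 10 ug/mL) reports binding of 50 nM L3MBTL1 to 75 nM biotin-H3 K9me1 peptide; complex incubated with compounds 30 min at room temperature; cefsulodin titration as control.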
JMJD2A Tudor: inhibitors of human JMJD2A Tudor domain; AID 504339; Potency, µM (doses to about 114 µM), actives largely listed as inhibitors; 4.4% of 390,000 active; AlphaScreen JMJD2A-Tudor / H3K4me3 peptide binding; O75164; further: nearly all actives have a fitted effect of over 50% in size
PLK1 PBD inh: blocks phosphopeptide binding to human PLK1 polo-box domain. P53350. Plk1 PBD binding of FITC phosphopeptide, fluorescence polarization. 2.8% of 360,000 active. Potency, µM, most hits filed as inhibitors; further: series mostly up to about 57 µM; nearly all actives have a fitted effect of over 65% in size
Target sequence (P53350 whole entry, looked up, the tested form may be a part): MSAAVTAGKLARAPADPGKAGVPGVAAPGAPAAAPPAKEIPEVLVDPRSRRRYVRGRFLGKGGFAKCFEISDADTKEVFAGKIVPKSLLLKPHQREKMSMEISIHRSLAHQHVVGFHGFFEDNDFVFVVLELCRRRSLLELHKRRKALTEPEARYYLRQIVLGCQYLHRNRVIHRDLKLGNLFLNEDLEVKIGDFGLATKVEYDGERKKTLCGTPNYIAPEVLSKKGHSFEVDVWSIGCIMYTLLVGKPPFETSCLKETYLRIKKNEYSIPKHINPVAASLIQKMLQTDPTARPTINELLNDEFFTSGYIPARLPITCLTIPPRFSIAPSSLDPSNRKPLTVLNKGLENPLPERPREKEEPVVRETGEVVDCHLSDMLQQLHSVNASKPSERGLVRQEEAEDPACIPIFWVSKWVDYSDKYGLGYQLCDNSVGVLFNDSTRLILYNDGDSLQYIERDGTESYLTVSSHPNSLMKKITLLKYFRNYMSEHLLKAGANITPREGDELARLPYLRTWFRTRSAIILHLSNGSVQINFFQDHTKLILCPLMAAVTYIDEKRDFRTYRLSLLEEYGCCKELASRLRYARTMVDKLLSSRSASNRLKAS
L3MBTL1 inh-2: blocks human L3MBTL1 methyl-lysine binding; shares compounds with L3MBTL1 inh-1; L3MBTL1 methyl-lysine binding inhibition, biochemical qHTS; Potency, µM, actives largely listed as inhibitors; 91% of 500 active; further: nearly all actives have a fitted effect of over 70% in size
L3MBTL1 ctr: interferes with AlphaScreen signal in L3MBTL1 counterscreen; shares compounds with L3MBTL1 inh-1; 500 tested, under 10 active; AlphaScreen counterscreen, signal inhibition; Potency, µM (doses to about 57.1 µM), actives largely listed as inhibitors; AID 602224
Large screens that a line does not name were inactive (follow-up assays come after a bar, where shown). The call rests on the fitted dose curve; in most records, active means well fitted curve in the direction sought with a large enough effect; inconclusive means small, poorly fitted or top-dose-only effect, or another doubt; inactive means no such curve, though single readings can be large; an effect the other way counts as inactive or inconclusive.

CC(C)c1c(O)ccc2c1CCC1C(C)(C)CCC[C@@]21C (stereo partly drawn)	none (no result: BAZ2B block, HP1b binding inh, L3MBTL1 inh-1, JMJD2A Tudor, PLK1 PBD inh)
O=C1C(C=Nc2ccccc2O)=C(O)c2ccccc21	none
CCN=C(NCC)SC1CC(=O)N(c2ccc(F)cc2)C1=O (stereo not drawn)	none (no result: L3MBTL1 inh-1)
O=C(Cc1n[nH]c(=O)c2ccccc12)Nc1cc(Cl)ccc1-n1cncn1	none
COCCN(C(=O)COC(=O)c1cc2c(s1)CCC2)c1c(N)n(Cc2ccccc2)c(=O)[nH]c1=O	BAZ2B block 8.91µM, L3MBTL1 inh-1 2.51µM, JMJD2A Tudor 8.91µM, PLK1 PBD inh 9.47µM | L3MBTL1 inh-2 0.844 | L3MBTL1 ctr inactive
COC(=O)C1=C(C)N(Cc2ccco2)C(=O)C1	PLK1 PBD inh inconclusive (no result: L3MBTL1 inh-1)
Oc1c(N=Nc2ccc(F)cc2)ccc2ccccc12	VDR inh inconclusive, BAZ2B block 1.41µM, HP1b binding inh 3.16µM, L3MBTL1 inh-1 7.94µM, JMJD2A Tudor 2.51µM, PLK1 PBD inh 9.47µM | L3MBTL1 inh-2 1.06 | L3MBTL1 ctr 0.752µM
O=C(CCCSc1ccccc1)Nc1nc(-c2ccco2)c(-c2ccco2)s1	BAZ2B block 22.4µM, HP1b binding inh 28.2µM, L3MBTL1 inh-1 22.4µM, JMJD2A Tudor 39.8µM | L3MBTL1 inh-2 23.8 | L3MBTL1 ctr inconclusive
COc1cc2c(cc1OC)CN(Cc1nc3ccsc3c(=O)[nH]1)CC2	BAZ2B block 39.8µM, L3MBTL1 inh-1 25.1µM, JMJD2A Tudor inconclusive | L3MBTL1 inh-2 21.2 | L3MBTL1 ctr inactive
O=c1n(Cc2ccc([N+](=O)[O-])cc2)c2ccccc2c2nc(-c3ccccc3)nn12	none (no result: L3MBTL1 inh-1, PLK1 PBD inh)
O=C(/C=C/c1ccco1)NC(=S)Nc1cccc([N+](=O)[O-])c1	BAZ2B block inconclusive, L3MBTL1 inh-1 35.5µM, JMJD2A Tudor inconclusive | L3MBTL1 inh-2 23.8 | L3MBTL1 ctr inactive
O=C(CSc1nc(-c2ccccc2)nc2ccc(F)cc12)Nc1ccc(C(=O)O)cc1	BAZ2B block 50.1µM, L3MBTL1 inh-1 39.8µM, JMJD2A Tudor 35.5µM | L3MBTL1 inh-2 inconclusive | L3MBTL1 ctr inconclusive
O=C(Nc1ccccc1C(=O)NC1CC1)c1ccc([N+](=O)[O-])o1	BAZ2B block inconclusive, L3MBTL1 inh-1 31.6µM, JMJD2A Tudor inconclusive | L3MBTL1 inh-2 18.9 | L3MBTL1 ctr inactive
O=C(O)CNc1ccccc1C(=O)O	BAZ2B block inconclusive, L3MBTL1 inh-1 22.4µM, JMJD2A Tudor 56.2µM | L3MBTL1 inh-2 2.99 | L3MBTL1 ctr inactive
COc1cc2nc(N3CCN(C(=O)[C@@H]4COc5ccccc5O4)CC3)nc(N)c2cc1OC	none (no result: BAZ2B block, HP1b binding inh, L3MBTL1 inh-1, JMJD2A Tudor, PLK1 PBD inh)
CCOC(=O)C1=C[C@@H](C(=O)OCC)[C@@H]2C3=C(C(=O)C2(C)C)[C@H](c2ccccc2)[C@@H]2C(=O)N(c4ccccc4)C(=O)[C@@H]2[C@@H]3C1	VDR inh inconclusive (no result: BAZ2B block, L3MBTL1 inh-1, PLK1 PBD inh)
CN(C)C1CN(Cc2cn(Cc3cccc(C(F)(F)F)c3)nn2)S(=O)(=O)C1 (stereo not drawn)	none (no result: VDR inh, BAZ2B block, HP1b binding inh, L3MBTL1 inh-1, JMJD2A Tudor)
COc1cccc2c1-c1c(C(=O)O)cccc1C2=O	none
COC(=O)/C(C#N)=C/c1ccc(OC(=O)c2ccccn2)cc1	BAZ2B block 7.08µM, L3MBTL1 inh-1 15.8µM, JMJD2A Tudor 8.91µM | L3MBTL1 inh-2 inconclusive | L3MBTL1 ctr inactive
Cc1ccc2nc(C(=O)N3CCc4c([nH]c5ccccc45)C3c3ccccn3)cn2c1 (stereo not drawn)	JMJD2A Tudor inconclusive
COCCN(C(=O)COC(=O)Cc1coc2cc(C)ccc12)c1c(N)n(Cc2ccccc2)c(=O)[nH]c1=O	BAZ2B block inconclusive, L3MBTL1 inh-1 25.1µM | L3MBTL1 inh-2 26.7 | L3MBTL1 ctr inactive
CC(C)CN(CCCNC(=O)c1cc(-c2ccc(Br)s2)nc2ccccc12)CC(C)C	none (no result: L3MBTL1 inh-1, PLK1 PBD inh)
COc1ccc(Nc2nc(C#N)nc(NC3CCCC3)n2)cc1	none (no result: VDR inh, BAZ2B block, HP1b binding inh, L3MBTL1 inh-1, PLK1 PBD inh)
Fc1ccc(CNCCC(Cc2ccccc2)c2ccco2)cc1 (stereo not drawn)	none
NC(=O)c1ccc2nc(-c3ccc(Oc4ccc(Cl)cc4)cc3)[nH]c2c1	none (no result: BAZ2B block, HP1b binding inh, L3MBTL1 inh-1, JMJD2A Tudor, PLK1 PBD inh)
CCOc1ccc(NC(=O)CSc2cn(CC(=O)N3CCCCCC3)c3ccccc23)cc1	none (no result: L3MBTL1 inh-1, PLK1 PBD inh)
N/C(=N\OC(=O)c1ccc(F)cc1)c1nonc1N	none
Cc1cc(=O)c2cc3nc(-c4cccnc4)oc3c(Br)c2o1	BAZ2B block 79.4µM, L3MBTL1 inh-1 31.6µM (no result: VDR inh, HP1b binding inh, JMJD2A Tudor, PLK1 PBD inh) | L3MBTL1 inh-2 5.97 | L3MBTL1 ctr inactive
